According to PubChem BioAssay:
Calls of active or inactive are those of the source. Unless noted, how the calls were made is not given here.

What was measured:
[1] = system: Wnt5a (protein binding on small-molecule microarray); experiment: small molecules binding Wnt5a protein – biophysical, small-molecule microarray, 635/667 nm fluorescence, primary screen (AID 1142); settings: 635 nm fluorescence, higher = more signal;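 further: fluorescence read at 667 nm with signal to noise per printed feature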
[2] = ATP-based viability of Huh7 replicon cells – cell-based, CellTiter-Glo luminescence, basal, 48 h, cytotoxicity control for HCV replication inhibitor project, primary screen (AID 1143); settings: higher = more signal, called active from +8 up or from −8 down;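 further: Huh7 hepatoma cells carrying a hepatitis C replication reporter with no stimulus; test concentration not given here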
[3] = Pseudomonas biofilm growth suppression – PAO1 strain, BacTiter-Glo luminescence, LB-PBS, primary screen (AID 1144); settings: P. aeruginosa PAO1 biofilm, 12 h, higher = more signal
[4] = basal CRE-LacZ reporter activity in PC12 – cell-based, unstimulated, primary screen (AID 1145); settings: no forskolin, luminescence, 4.5 h, higher = more signal, called active from +8 up or from −8 down
[5] = forskolin-driven CRE-LacZ activity in PC12 – cell-based, CRE-LacZ reporter, forskolin-stimulated, primary screen (AID 1146); settings: luminescence, 4.5 h, higher = more signal, called active from +8 up or from −8 down;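 further: PC12 cells with 6xCRE LacZ reporter stimulated by forskolin 10 µM; beta-galactosidase reporter signal reflecting CREB driven transcription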
[6] = target: Streptavidin (Streptomyces avidinii) (UniProt P22629); experiment: compounds binding control protein streptavidin – biophysical, small-molecule microarray, 635/667 nm fluorescence, artefact control for SMM compound annotation, primary screen (AID 1147); settings: higher = more signal;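 further: signal reflects streptavidin binding to arrayed compounds as a control protein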
[7] = probe aInhba binding on compound microarray – biochemical, small-molecule microarray, 635/667 nm fluorescence, primary screen (AID 1148); settings: higher = more signal;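 further: score merges 667nm spot fluorescence with signal-to-noise for antibody binding to printed compounds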
Torsin-1A (Homo sapiens) [8] = target: Torsin-1A (Homo sapiens) (UniProt O14656); experiment: TOR1A wild-type binding on microarray – cell lysate, small-molecule microarray, lysate, 635/667 nm, primary screen (AID 1149); settings: COS7 hTOR1A-WT lysate, 635 nm fluorescence, higher = more signal
Torsin-1A (Homo sapiens) [9] = target: Torsin-1A (Homo sapiens) (UniProt O14656); experiment: torsin A mutant lysate binding on microarrays – cell lysate, small-molecule microarray, COS7 lysate, 635/667 nm fluorescence, primary screen (AID 1150); settings: COS7 hTOR1A mutant lysate, 635 nm fluorescence, higher = more signal;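 further: score pools 667 nm emission and signal to noise measuring lysate protein binding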
[10] = system: Sonic hedgehog protein (Shh); experiment: Sonic hedgehog microarray binding compounds – biochemical, small-molecule microarray, 635/667 nm fluorescence, primary screen (AID 1151); settings: 635 nm fluorescence, higher = more signal;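 further: Shh protein binding to compounds spotted on small-molecule microarray slides; score combines spot fluorescence intensity with signal-to-noise across triplicate slides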
[11] = optical density shifts of acrAB sulA E. coli – strain DRC41, OD650, 48 h, E. coli filamentation inducer project, primary screen (AID 1152); settings: higher = more signal, called active from +8 up or from −8 down;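 further: E. coli MC1000 strain DRC41 lacking acrAB efflux pump and sulA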
[12] = probe aLefty1 binding on compound microarray – biochemical, small-molecule microarray, 635/667 nm fluorescence, primary screen (AID 1153); settings: higher = more signal;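 further: score merges spot fluorescence with signal-to-noise ratio from the scanned slide images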
[13] = plasmodial surface anion channel blockers, osmotic lysis – cell-based, P. falciparum Indochina, OD700, 1 h, primary screen (AID 1154); settings: P. falciparum Indochina infected RBC osmotic lysis, higher = more signal, called active from +8 up or from −8 down
[14] = plasmodial surface anion channel blockers, osmotic lysis – cell-based, P. falciparum Indochina, OD700, 2 h, primary screen (AID 1155);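 further: lysis reports solute entry through the parasite surface anion channel PSAC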; settings: P. falciparum Indochina infected erythrocytes, higher = more signal, called active from +8 up or from −8 down
[15] = changes in parasitized red cell lysis, either direction – P. falciparum Indochina, OD700, 3 h, PSAC antagonist project, primary screen (AID 1156); settings: P. falciparum-infected erythrocytes, osmotic lysis, higher = more signal, called active from +8 up or from −8 down
[16] = plasmodial surface anion channel blockers, osmotic lysis – cell-based, P. falciparum Indochina, OD700, 18 h, primary screen (AID 1157); settings: P. falciparum Indochina infected erythrocytes, osmotic lysis OD700, 18 h; higher = more signal, called active from +8 up or from −8 down
[17] = S6 kinase pathway phospho-S6 level changes – cell-based, A549, cytoblot, luminescence, serum-stimulated, primary screen (AID 1158); settings: 5 h, higher = more signal;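 further: serum-stimulated A549 lung adenocarcinoma cells; signal is phosphorylated S6 detected by cytoblot immunostaining with HRP secondary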
[18] = target: NADPH oxidase 2 (Homo sapiens) (UniProt P04839); experiment: compounds shifting NOX2 Amplex Red fluorescence – cell-based, HEK293-NOX2, PMA-stimulated, NOX inhibitor project, primary screen (AID 1159); settings: 45 min, higher = more signal, called active from +8 up or from −8 down; further: test concentration not given here
[19] = target: NADPH oxidase 4 (Homo sapiens) (UniProt Q9NPH5); experiment: compounds shifting NOX4 Amplex Red fluorescence – cell-based, HEK293-NOX4, tetracycline-induced, NOX inhibitor project, primary screen (AID 1160); settings: HEK293-NOX4, Amplex Red H2O2 fluorescence, 45 min; higher = more signal, called active from +8 up or from −8 down
[20] = target: NADPH oxidase 5 (Homo sapiens) (UniProt Q96PH1); experiment: compounds shifting NOX5 Amplex Red fluorescence – cell-based, HEK293-NOX5, NOX inhibitor project, primary screen (AID 1161); settings: HEK293-NOX5, ionomycin, 45 min, higher = more signal
Chain of NADPH oxidase 5 (Homo sapiens) (Q96PH1 whole entry, looked up): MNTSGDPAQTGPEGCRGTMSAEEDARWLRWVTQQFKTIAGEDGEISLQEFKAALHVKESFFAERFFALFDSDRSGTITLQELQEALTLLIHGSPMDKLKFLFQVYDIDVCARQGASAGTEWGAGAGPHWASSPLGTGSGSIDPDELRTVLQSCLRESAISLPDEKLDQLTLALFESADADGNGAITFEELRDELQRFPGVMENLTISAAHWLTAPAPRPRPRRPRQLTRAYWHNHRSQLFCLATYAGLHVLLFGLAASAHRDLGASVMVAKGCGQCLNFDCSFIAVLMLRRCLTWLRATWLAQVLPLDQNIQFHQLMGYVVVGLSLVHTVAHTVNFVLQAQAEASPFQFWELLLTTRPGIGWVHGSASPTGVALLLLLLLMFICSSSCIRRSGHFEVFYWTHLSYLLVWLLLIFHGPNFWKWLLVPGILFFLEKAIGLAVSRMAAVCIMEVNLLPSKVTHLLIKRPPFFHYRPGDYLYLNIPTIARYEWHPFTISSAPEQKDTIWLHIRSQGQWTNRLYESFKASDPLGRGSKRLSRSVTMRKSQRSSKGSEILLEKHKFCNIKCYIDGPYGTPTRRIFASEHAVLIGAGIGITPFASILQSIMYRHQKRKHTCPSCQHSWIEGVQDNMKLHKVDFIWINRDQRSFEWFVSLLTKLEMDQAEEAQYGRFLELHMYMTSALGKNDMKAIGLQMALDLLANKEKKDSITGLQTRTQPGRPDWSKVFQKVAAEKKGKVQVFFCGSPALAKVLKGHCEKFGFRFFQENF

Chain of Streptavidin (Streptomyces avidinii) (P22629 whole entry, looked up): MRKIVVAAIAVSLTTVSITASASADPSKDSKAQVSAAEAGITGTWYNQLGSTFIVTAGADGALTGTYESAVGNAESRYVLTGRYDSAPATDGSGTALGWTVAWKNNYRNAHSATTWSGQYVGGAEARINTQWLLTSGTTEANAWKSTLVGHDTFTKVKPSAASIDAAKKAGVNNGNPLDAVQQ
Chain of Torsin-1A (Homo sapiens) (O14656 whole entry, looked up): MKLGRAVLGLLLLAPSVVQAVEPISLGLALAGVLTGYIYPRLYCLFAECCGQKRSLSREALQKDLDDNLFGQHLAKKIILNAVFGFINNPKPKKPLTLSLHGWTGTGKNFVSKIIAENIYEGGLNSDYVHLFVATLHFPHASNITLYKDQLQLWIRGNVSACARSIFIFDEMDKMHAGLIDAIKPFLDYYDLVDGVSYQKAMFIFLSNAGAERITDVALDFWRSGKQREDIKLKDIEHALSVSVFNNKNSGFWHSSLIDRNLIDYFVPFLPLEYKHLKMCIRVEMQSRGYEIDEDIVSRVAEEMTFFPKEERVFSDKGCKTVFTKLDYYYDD
Chain of NADPH oxidase 2 (Homo sapiens) (P04839 whole entry, looked up): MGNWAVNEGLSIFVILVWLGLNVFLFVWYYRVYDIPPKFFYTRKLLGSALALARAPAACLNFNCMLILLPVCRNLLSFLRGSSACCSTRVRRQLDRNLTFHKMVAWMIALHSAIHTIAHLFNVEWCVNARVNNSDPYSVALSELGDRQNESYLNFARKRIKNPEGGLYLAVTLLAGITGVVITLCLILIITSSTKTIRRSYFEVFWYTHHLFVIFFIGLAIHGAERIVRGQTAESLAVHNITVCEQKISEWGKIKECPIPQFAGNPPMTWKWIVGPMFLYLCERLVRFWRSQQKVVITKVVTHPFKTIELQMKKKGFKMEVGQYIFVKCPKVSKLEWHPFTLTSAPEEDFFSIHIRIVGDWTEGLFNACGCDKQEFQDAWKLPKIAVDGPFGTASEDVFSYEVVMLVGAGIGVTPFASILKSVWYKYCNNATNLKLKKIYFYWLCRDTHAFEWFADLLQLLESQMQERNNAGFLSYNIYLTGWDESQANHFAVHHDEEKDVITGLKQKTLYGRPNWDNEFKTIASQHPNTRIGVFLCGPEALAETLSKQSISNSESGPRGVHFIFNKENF
Chain of NADPH oxidase 4 (Homo sapiens) (Q9NPH5 whole entry, looked up): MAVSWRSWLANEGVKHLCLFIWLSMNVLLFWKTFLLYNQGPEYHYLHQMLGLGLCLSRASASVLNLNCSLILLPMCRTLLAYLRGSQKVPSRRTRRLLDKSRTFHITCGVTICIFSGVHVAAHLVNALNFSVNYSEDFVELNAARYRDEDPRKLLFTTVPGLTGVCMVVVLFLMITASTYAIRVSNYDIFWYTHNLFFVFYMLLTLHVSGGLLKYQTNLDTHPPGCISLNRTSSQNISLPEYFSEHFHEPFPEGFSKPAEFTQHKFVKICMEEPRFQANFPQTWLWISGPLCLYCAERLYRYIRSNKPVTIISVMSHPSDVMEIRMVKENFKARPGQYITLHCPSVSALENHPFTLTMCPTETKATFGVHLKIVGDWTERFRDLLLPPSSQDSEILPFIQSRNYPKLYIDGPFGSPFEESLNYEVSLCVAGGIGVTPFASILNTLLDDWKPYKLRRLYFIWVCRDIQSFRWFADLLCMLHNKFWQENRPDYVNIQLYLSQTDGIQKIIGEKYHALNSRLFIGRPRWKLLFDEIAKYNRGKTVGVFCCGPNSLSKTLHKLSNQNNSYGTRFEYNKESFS

| SMILES | composite z-score [1] | z-score [2] | z-score [3] | z-score [4] | z-score [5] | composite z-score [6] | composite z-score [7] | composite z-score (Torsin-1A (Homo sapiens) [8]) | composite z-score (Torsin-1A (Homo sapiens) [9]) | composite z-score [10] | z-score [11] | composite z-score [12] | z-score [13] | z-score [14] | z-score [15] | z-score [16] | z-score [17] | z-score [18] | z-score [19] | z-score [20] |
| --- | --- | --- | --- | --- | --- | --- | --- | --- | --- | --- | --- | --- | --- | --- | --- | --- | --- | --- | --- | --- |
| Cc1c(-c2ccc(-c3ccc(Cl)c(Cl)c3)o2)nc(-c2ccccc2)c2c1CO[Si]2(C(C)C)C(C)C | -0.0882 | -0.98 (inactive) | 0.163 (inactive) | -0.882 (inactive) | 1.86 (inactive) | -0.107 | -0.179 | -0.455 | -0.474 | 0.426 | -1.3 (inactive) | -0.101 | 0.311 (inactive) | -0.267 (inactive) | -0.803 (inactive) | -0.944 (inactive) | -0.298 | -0.545 (inactive) | 0.0324 (inactive) | -0.237 |
| CC(C)C[C@H]1NC(=O)[C@@]23C(=O)N[C@@H](Cc4ccccc4)C2[C@H](C)[C@@]2(C)O[C@H]2C3/C=C/C/C=C\CNC(=O)[C@@H]2CCCN2C1=O (stereo not given in full) | 0.275 | -0.264 (inactive) | 0.341 (inactive) | 0.13 (inactive) | 0.865 (inactive) | -0.362 | -0.0471 | -0.056 | -0.0683 | 1.55 | -1.09 (inactive) | -0.0544 | 0.0869 (inactive) | -0.26 (inactive) | -0.875 (inactive) | -0.234 (inactive) | 0.0247 | 0.708 (inactive) | 1.29 (inactive) | 0.968 |
| C=CCC(OC(C)=O)[C@@H]1[C@@H](N(Cc2cccc3ccccc23)C(=O)c2ccc(-c3ccccc3)cc2)c2cc(OCCCO)ccc2N1C(=O)c1ccc2ccccc2n1 (stereo not given in full) | -0.133 | -0.205 (inactive) | 0.409 (inactive) | 0.106 (inactive) | 0.481 (inactive) | 0.582 | 0.195 | 0.178 | 0.309 | 0.664 | -0.688 (inactive) | 0.123 | 0.0025 (inactive) | -0.232 (inactive) | -0.44 (inactive) | -0.0821 (inactive) | 1.14 | -0.0242 (inactive) | 1.04 (inactive) | 1.48 |
| CC(C)C[C@@H]1NC(=O)[C@H]2C[C@@H](C(=O)NCCCCCNC(=O)CS)[C@@H](c3ccc(O)cc3)N2C1=O | 0.702 | -0.153 (inactive) | -0.215 (inactive) | 0.135 (inactive) | -0.908 (inactive) | 0.413 | -0.116 | 0.6 | 0.997 | 1.35 | 0.213 (inactive) | -0.549 | 3.25 (inactive) | 0.945 (inactive) | 0.256 (inactive) | 0.277 (inactive) | -0.277 | 1 (inactive) | -0.828 (inactive) | 0.918 |
| N[C@@H](Cc1ccccc1)Cn1cc(C2(O)CCCCC2)nn1 | -0.0937 | 0.08 (inactive) | 0.683 (inactive) | -0.244 (inactive) | 0.766 (inactive) | 0.984 | -0.0494 | 0.0636 | -0.0257 | -0.219 | -1.05 (inactive) | 0.099 | 0.225 (inactive) | -0.304 (inactive) | 0.005 (inactive) | 0.137 (inactive) | -0.225 | 0.0811 (inactive) | 1.51 (inactive) | 1.19 |
| CCCCC(=C=CC[C@@H](O)c1cccc(OCCO)c1)C[C@@H](O)COCc1ccccc1 | -0.225 | -2.51 (inactive) | -0.279 (inactive) | 6.81 (inactive) | -0.731 (inactive) | -0.577 | -0.05 | -0.387 | -0.444 | 0.362 | 1.76 (inactive) | -0.101 | 16.3 (active) | 1.3 (inactive) | 0.605 (inactive) | -1.07 (inactive) | 2.58 | -1.61 (inactive) | -1.01 (inactive) | -2.47 |
| N#Cc1ccc(C(O)C2C=CC3C(=O)N(c4ccccc4)C(=O)C3N2Nc2ccc([N+](=O)[O-])cc2)cc1 (stereo not given) | 0.488 | -0.843 (inactive) | -0.532 (inactive) | -0.0696 (inactive) | -1.24 (inactive) | 1.86 | 0.252 | 0.0605 | 0.212 | -0.51 | -0.955 (inactive) | 0.391 | 25.8 (active) | 12.8 (active) | 2.25 (inactive) | 1.56 (inactive) | -0.283 | -0.562 (inactive) | -2.25 (inactive) | -1.83 |
| C[C@H]1C2[C@H](Cc3ccccc3)NC(=O)[C@]23C(=O)NCC(=O)N2CCC[C@H]2C(=O)NC/C=C\C/C=C/C3[C@@H]2O[C@]12C (stereo not given in full) | 0.0076 | 0.493 (inactive) | 0.716 (inactive) | 0.495 (inactive) | -0.294 (inactive) | -0.744 | -0.018 | -0.266 | -0.618 | 1.2 | 0.822 (inactive) | -0.193 | -0.0865 (inactive) | -0.387 (inactive) | -0.62 (inactive) | -0.113 (inactive) | 0.255 | 0.212 (inactive) | 1.07 (inactive) | 0.649 |
| C=C(/C(=C/C[C@H](OC(=O)c1ccncc1)c1ccccc1OCCO)c1cc(C(=O)OC)ccc1OC)C(C)C | 0.913 | -1.5 (inactive) | -0.439 (inactive) | 6.99 (inactive) | 0.644 (inactive) | -0.0945 | -0.0375 | 0.712 | 0.441 | 1.74 | -0.458 (inactive) | 0.428 | 14.9 (active) | 2.53 (inactive) | 2.19 (inactive) | 1.02 (inactive) | 0.222 | 1.22 (inactive) | -0.614 (inactive) | -1.29 |
